This passage reports Inhibition results from ChEMBL document CHEMBL4513141, “CO-ADD screening of NIH (USA) - Clinical Collection” (2021).

Results with a measured potency or affinity are listed apart.

In general, Inhibition refers to the change of the read-out against control, counted positive when it falls.

One assay deals with Staphylococcus aureus. As to conditions: Concentration 20 uM; ASSAY_TEST Inhibition of Bacterial Growth; detection method Absorption (OD600); MEDIA CAMHB; plate type 384well; NBS; CORNING #3640; time 18 hr.
For a further assay, the system named is Escherichia coli. As to conditions: Concentration 20 uM; ASSAY_TEST Inhibition of Bacterial Growth; detection method Absorption (OD600); MEDIA CAMHB; plate type 384well; NBS; CORNING #3640; time 18 hr.

As for `O=C1c2c(O)cc(O)cc2O[C@H](c2ccc(O)c(O)c2)[C@H]1O` [(+)-TAXIFOLIN], the Inhibition in the assay on Staphylococcus aureus was 8.9%; in the assay with Escherichia coli, -0.85%.

Consider `Clc1ccc2c(c1)C(N1CCNCC1)=Nc1ccccc1O2` [AMOXAPINE], for which the Inhibition in the assay on Staphylococcus aureus is recorded as 3.79%; with Escherichia coli it was 7%.

As to `O=[N+]([O-])c1cccc2cn[nH]c12` [7-NITROINDAZOLE], the figures for the Inhibition in the assay with Staphylococcus aureus and in the assay with Escherichia coli were 16.98% and 6.38%, respectively.

In the case of `Cc1cn([C@H]2C=C[C@@H](CO)O2)c(=O)[nH]c1=O` [STAVUDINE], the Inhibition stood at 17.22% in the assay on Staphylococcus aureus and 4.38% in the assay with Escherichia coli.

As to `CCOC(=O)[C@H](CCc1ccccc1)N[C@@H](C)C(=O)N1[C@H](C(=O)O)C[C@@H]2CCC[C@@H]21`, the Inhibition with Staphylococcus aureus is recorded as 17.44%; in the assay with Escherichia coli, 1.83%.

Regarding `CC(C)(C)NCC(O)COc1cccc2c1CC(O)C(O)C2` (stereo unspecified) [NADOLOL], the Inhibition in the assay with Staphylococcus aureus turned out to be 16.27%; in the assay with Escherichia coli, 3.67%.

As for `CO[C@H]1O[C@@H]2O[C@@]3(C)CC[C@H]4[C@H](C)CC[C@@H]([C@H]1C)[C@@]24OO3`, the Inhibition in the assay with Staphylococcus aureus was determined as 8.78%; in the assay on Escherichia coli, 13.66%.

For the compound `CN(C)CCOC(c1ccccc1)c1ccccc1.Cl` [DIPHENHYDRAMINE HYDROCHLORIDE], the Inhibition with Staphylococcus aureus is on record as -13.43%.

Regarding `CCC(=O)O[C@]1(C(=O)SCF)[C@H](C)C[C@H]2[C@@H]3C[C@H](F)C4=CC(=O)C=C[C@]4(C)[C@@]3(F)[C@@H](O)C[C@@]21C` [FLUTICASONE PROPIONATE], the Inhibition was -21.58% with Staphylococcus aureus and 6.95% in the assay with Escherichia coli.

Regarding `O=C(CCCN1CC=C(n2c(=O)[nH]c3ccccc32)CC1)c1ccc(F)cc1` [DROPERIDOL], the Inhibition in the assay with Staphylococcus aureus was 14.29%; in the assay on Escherichia coli, -7.37%.

As for `CCOC(=O)N1CCC(=C2c3ccc(Cl)cc3CCc3cccnc32)CC1` [LORATADINE], in the assay on Staphylococcus aureus, the Inhibition came to 11.88%.

For the compound `O=c1cnn([C@@H]2O[C@H](CO)[C@@H](O)[C@H]2O)c(=O)[nH]1` [6-AZAURIDINE], the Inhibition with Staphylococcus aureus was -22.3%; in the assay on Escherichia coli, 4.59%.

With `Cc1cccc(C)c1OCC(C)N.Cl` (stereo unspecified) [MEXILETINE HYDROCHLORIDE], the figures for the Inhibition in the assay on Staphylococcus aureus and with Escherichia coli were 13.57% and 3.59%, respectively.

Take `CC(C)(C(=O)O)c1ccc(C(O)CCCN2CCC(C(O)(c3ccccc3)c3ccccc3)CC2)cc1.Cl` (stereo unspecified) [FEXOFENADINE HYDROCHLORIDE]: in the assay on Staphylococcus aureus, the Inhibition was 11.48%.

For the compound `NC(=O)c1cnccn1` [PYRAZINAMIDE], the Inhibition is reported as 14.57% in the assay with Staphylococcus aureus and 2% in the assay on Escherichia coli.

Take `CC(C)[N+]1(C)C2CCC1CC(OC(=O)C(CO)c1ccccc1)C2.[Br-]` (stereo unspecified): in the assay with Staphylococcus aureus, the Inhibition came out at 9.02%.

For the compound `CCCNCC(O)COc1ccccc1C(=O)CCc1ccccc1` (stereo unspecified) [PROPAFENONE], the Inhibition in the assay on Staphylococcus aureus amounted to 9.33%; in the assay with Escherichia coli it was 8.72%.

Consider `CCN(CC)C(=O)[C@]1(c2ccccc2)C[C@@H]1CN.Cl` [1R,2S-MILNACIPRAN HYDROCHLORIDE], for which the Inhibition in the assay with Staphylococcus aureus is 5.25%; in the assay on Escherichia coli, 4.64%.

`CC(C)[C@H]1CC[C@H](C(=O)N[C@H](Cc2ccccc2)C(=O)O)CC1` [NATEGLINIDE]: the Inhibition is 10.43% with Staphylococcus aureus and 6.41% in the assay with Escherichia coli.

As for `CC(C)OC(=O)CCC/C=C\C[C@@H]1[C@@H](CC[C@@H](O)CCc2ccccc2)[C@H](O)C[C@@H]1O` [LATANOPROST], the Inhibition with Staphylococcus aureus is recorded as 13.97%; in the assay on Escherichia coli it was 1.96%.

Regarding `CC1(C)O[C@@H]2[C@@H](CO[C@@]3(COS(N)(=O)=O)OC(C)(C)O[C@@H]23)O1` [TOPIRAMATE], the values for the Inhibition in the assay on Staphylococcus aureus and in the assay with Escherichia coli were 3.5% and 6.36%, respectively.

As to `OCCN1C[C@H](O)[C@@H](O)[C@H](O)[C@H]1CO` [MIGLITOL], the Inhibition with Staphylococcus aureus worked out at 16.69%; in the assay with Escherichia coli, 5.82%.

`Cl.Clc1ccc2nsnc2c1NC1=NCCN1` [TIZANIDINE HYDROCHLORIDE]: the results for the Inhibition with Staphylococcus aureus and in the assay with Escherichia coli were -18.93% and 6.6%, respectively.

For `CN1CCC(=C2c3ccccc3C=Cc3ccccc32)CC1.Cl` [CYPROHEPTADINE HYDROCHLORIDE], the Inhibition turned out to be 5.98% with Staphylococcus aureus and 6.77% in the assay on Escherichia coli.

Take `C[C@]12CCC(=O)C=C1CC[C@@H]1[C@@H]2[C@@H](O)C[C@@]2(C)[C@H]1CC[C@]2(O)C(=O)CO` [HYDROCORTISONE]: the Inhibition in the assay on Staphylococcus aureus was determined as 7.72%.

Turning to `COc1cc(C(=O)NS(=O)(=O)c2ccccc2C)ccc1Cc1cn(C)c2ccc(NC(=O)OC3CCCC3)cc12` [ZAFIRLUKAST], the figures for the Inhibition in the assay with Staphylococcus aureus and with Escherichia coli were 36.84% and 4.93%, respectively.

For the compound `COc1cc(C(=O)NC2CCCNC2)cc(OC)c1OC` (stereo unspecified) [TROXIPIDE], the values for the Inhibition in the assay on Staphylococcus aureus and in the assay on Escherichia coli were 21.18% and 2.83%, respectively.

Turning to `CCCCNc1cc(C(=O)O)cc(S(N)(=O)=O)c1Oc1ccccc1` [BUMETANIDE], the Inhibition in the assay on Staphylococcus aureus is 10.97%; with Escherichia coli, 5.78%.
